14-3-3 Bad PPI: disrupts binding of bovine 14-3-3 zeta to phospho-Bad peptide; hit rate 0.71% among 220,000; P63103; AID 781; TR-FRET 14-3-3zeta/Dy647-pBad peptide displacement, 1 h; inhibition, % at 21.7 µM;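 active means inhibition above about 70%, limit read from the data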
Efa HMGR inh: E. faecalis class II HMG-CoA reductase inhibition | purified E. faecalis HMGR, NADPH absorbance 340 nm kinetic | hit rate 0.41% among 190,000 | inhibition, % at 10 µM | AID 1066;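 active means inhibition above a set limit, the median over all tested compounds plus 3 SD, cut at about 9.5% in these data; inconclusive means no clear call, values can overlap the other calls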;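 further: enzyme runs in reverse so mevalonate oxidation gives rising NADPH absorbance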
dFosB activator: enhances mouse delta FosB homodimer DNA binding; hit rate 0.99% among 340,000; P13346; activation, % at 25 µM; AID 493131; purified delta FosB, TAMRA-CDK5 oligo fluorescence polarization; percent of positive-control signal above neutral wells;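 active means mean activation above about 17%, with every replicate also reaching it, limit read from the data, passing the limit was not always enough; inconclusive means only one of the two conditions met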
Target sequence (P13346 whole entry, looked up): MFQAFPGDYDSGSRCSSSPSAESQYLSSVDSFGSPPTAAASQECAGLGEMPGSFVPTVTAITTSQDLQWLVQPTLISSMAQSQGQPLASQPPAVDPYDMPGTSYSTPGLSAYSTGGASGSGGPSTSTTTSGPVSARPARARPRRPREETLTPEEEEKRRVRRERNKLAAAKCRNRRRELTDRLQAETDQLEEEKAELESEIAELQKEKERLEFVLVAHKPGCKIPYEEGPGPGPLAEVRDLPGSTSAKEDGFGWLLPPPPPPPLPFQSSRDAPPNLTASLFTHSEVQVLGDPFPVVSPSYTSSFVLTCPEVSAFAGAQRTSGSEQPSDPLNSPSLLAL
NCF1 inh: p47phox (human) inhibition; AID 1274; hit rate 0.53% among 220,000; p47phox/p22phox peptide binding, fluorescence polarization, 2 h; inhibition, % at 24.7 µM; P14598;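 active means inhibition above about 30%, limit read from the data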
Target sequence (P14598 whole entry, looked up): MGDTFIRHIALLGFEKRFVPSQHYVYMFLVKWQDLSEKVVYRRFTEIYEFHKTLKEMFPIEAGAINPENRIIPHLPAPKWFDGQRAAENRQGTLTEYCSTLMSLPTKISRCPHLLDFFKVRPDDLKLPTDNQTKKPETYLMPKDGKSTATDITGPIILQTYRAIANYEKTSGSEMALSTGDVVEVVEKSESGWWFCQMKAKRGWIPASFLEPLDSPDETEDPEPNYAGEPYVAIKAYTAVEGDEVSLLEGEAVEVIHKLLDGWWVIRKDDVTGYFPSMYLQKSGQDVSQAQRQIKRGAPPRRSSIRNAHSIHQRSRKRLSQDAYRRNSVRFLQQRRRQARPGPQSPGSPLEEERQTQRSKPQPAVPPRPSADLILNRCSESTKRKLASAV
Large screens that a line does not name were inactive; ! = not confirmed by another sample; [ ] = another dose, or the depositor's remark. An excerpt weighted towards active compounds, which were near 1.9% of everything screened.

CN(c1ccccc1)S(=O)(=O)c1cccc(NC(=O)C2CC(=O)N(Cc3ccccc3)C2)c1 (stereo not drawn)	NCF1 inh active (no result: Efa HMGR inh)
CCC1=[N+](C)CCn2c(C)ccc21	14-3-3 Bad PPI 77[fluorescence artefact?]
O=C(N/N=C/c1ccc(Cl)c([N+](=O)[O-])c1)C1CC1	none
O=C1CCC[C@@H]2CC(Nc3ccc(F)cc3F)C[C@@H]3CCN1[C@H]23 (stereo partly drawn)	none (no result: 14-3-3 Bad PPI, Efa HMGR inh, NCF1 inh)
O=C1OCC=C1NNC(=O)c1cccnc1	NCF1 inh active
COc1ccc(CCNc2c3ccccc3nc3ccccc23)cc1OC	dFosB activator 30 (no result: Efa HMGR inh)
CC(=O)N1C(=O)C(=C2C=C(C)OC(C)=C2)c2ccccc21	none
COc1ccc(N2C(=S)NC3N2C(=S)NC3(C)c2ccccc2)cc1 (stereo not drawn)	none
CN1CCN(S(=O)(=O)c2cccc(C(=O)N(Cc3nnc(-c4ccc(Cl)cc4)o3)C3CC3)c2)CC1	none (no result: 14-3-3 Bad PPI, Efa HMGR inh, NCF1 inh)
Cc1ccc(C2(C)NC(=O)N(CC(=O)Nc3c(C)n(C)n(-c4ccccc4)c3=O)C2=O)cc1 (stereo not drawn)	Efa HMGR inh 13
Cc1cnc(NC(=O)c2cc3ccccc3o2)s1	Efa HMGR inh 30
Cc1ccc(S(=O)(=O)N2CCN(C(=O)COC(=O)COc3ccc(Cl)cc3)CC2)c(C)c1	dFosB activator 208 (no result: 14-3-3 Bad PPI, Efa HMGR inh, NCF1 inh)
Cc1ccccc1Nc1nc(NCc2ccco2)c2ccccc2n1	dFosB activator 36
O=[N+]([O-])c1ccc(Cl)c2c1C1C=CCC1C(c1ccccn1)N2 (stereo not drawn)	none
N=c1n(CC(=O)c2ccc(Br)cc2)c2ccccc2n1Cc1ccccc1	dFosB activator 35 (no result: 14-3-3 Bad PPI, Efa HMGR inh, NCF1 inh)
O=C(CCN1CCN(c2ccccc2)CC1)Nc1ccc2c(c1)OCO2	none
CCCCCC(C)NC(=O)c1ccoc1C (stereo not drawn)	Efa HMGR inh 11
COc1ccc(OCCOc2ccccc2[N+](=O)[O-])cc1	none
CC1(C)CC(=O)c2sc(NS(C)(=O)=O)nc2C1	14-3-3 Bad PPI 71
Cc1ccc(-c2cc(C(F)F)n3ncc(C(=O)Nc4ccc(S(=O)(=O)Nc5ccccc5C)cc4)c3n2)cc1	Efa HMGR inh 10.4
Cc1ccc(C(=O)C[n+]2cc(-c3ccc(C)cc3)n3c2CCCCC3)cc1	none
Cc1ccc(NC(=O)c2cc(-n3cnnc3)ccc2Cl)c(C)c1	NCF1 inh 42
O=C(N=C1c2ccccc2CN1c1ccc(F)c(F)c1)c1cccnc1	14-3-3 Bad PPI 71.5
CN(Cc1c(O)ccc2c1oc(=O)c1ccccc12)C1CCCCC1	14-3-3 Bad PPI 87
CN(C)c1ccc(/C=C/c2ccc3c4ccccc4ccc3[n+]2-c2ccccc2)cc1	dFosB activator 112
COc1ccc(/C=N/n2cnnc2)cc1Cn1nc(C)c([N+](=O)[O-])c1C	Efa HMGR inh 10.7
CCc1ccc(-c2csc(NC(=O)C3=NN(c4ccccc4)C(=O)CC3)n2)cc1	none
Cc1csc(SCC(=O)Nc2cccc3nsnc23)n1	NCF1 inh 144
Cc1nn(Cc2ccccc2)c(C)c1NC(=O)CSc1nc2c(c(C(F)(F)F)n1)CCc1ccccc1-2	NCF1 inh 42
O=C(N/N=C/c1c(O)n(-c2ccccc2Cl)c(=O)c2ccccc12)c1cccnc1	none
Cc1c(/C=N/Nc2nc3ccccc3[nH]2)c2ccccc2n1C	dFosB activator 78 (no result: Efa HMGR inh)
COc1ccccc1OCCCCCc1c(C)n[nH]c1C	14-3-3 Bad PPI 72
O=C(CSc1nc(-c2ccc(F)cc2)nc2c1Cc1ccccc1O2)Nc1cccc(C(=O)O)c1	14-3-3 Bad PPI 95
NC(=S)n1[nH]c(-c2ccc([N+](=O)[O-])cc2)c(N=Nc2ccc(Cl)cc2)c1=O	14-3-3 Bad PPI 93.2
CCOC(=O)c1cccc(-n2c(C)nc3ccccc3c2=O)c1	none
Cc1ccc(CC2CC(=O)N(CCc3ccccc3)C2=O)cc1 (stereo not drawn)	none
COc1ccccc1N(CC(=O)Nc1cc(S(=O)(=O)N(C)C)ccc1C)S(=O)(=O)c1cccs1	none (no result: 14-3-3 Bad PPI, Efa HMGR inh, NCF1 inh)
O=C(CN1C(=O)S/C(=C\c2cccs2)C1=O)Nc1ccc(O)cc1C(=O)O	none (no result: 14-3-3 Bad PPI, Efa HMGR inh, NCF1 inh)
Cc1cc(SCn2nnc3ccccc3c2=O)nc2ccccc12	Efa HMGR inh 115.2
CN(Cc1nc(-c2cnccn2)no1)CC1(c2ccccc2)CC1(C)C (stereo not drawn)	none
CC1=C(C#N)C(=O)N(C2CCS(=O)(=O)C2)C(=O)/C1=C\c1ccco1 (stereo not drawn)	14-3-3 Bad PPI 77 (no result: Efa HMGR inh, dFosB activator)
COC(=O)c1ccc(NC(=O)COc2ccc(S(=O)(=O)NC(C)C)cc2)cc1	none
OCCN1CCN(CC/C=C2/c3ccccc3Sc3ccc(Cl)cc32)CC1	dFosB activator 17 (no result: 14-3-3 Bad PPI, Efa HMGR inh, NCF1 inh)
CC(=O)Nc1ccc(NC(=O)Cn2c(-c3ccc(F)cc3)cnc2SCC(=O)Nc2c(C)cccc2C)cc1	dFosB activator 64.3
c1cc2c3c(cccc3c1)NC(c1ccc3c(c1)OCO3)N2	dFosB activator 36 (no result: 14-3-3 Bad PPI, Efa HMGR inh, NCF1 inh)
COc1ccc(NC(=O)COc2ccc(/C=N/NC(=O)c3cccnc3)cc2OC)cc1	none
CCOc1ccc(CC(=O)OCc2cc(=O)n3cc(Br)ccc3n2)cc1	none
CCc1ccc(OCC(=O)Nc2ccncc2)cc1	none (no result: 14-3-3 Bad PPI, Efa HMGR inh, NCF1 inh)
COc1ccc(NC(=O)c2ccccc2N(Cc2ccccc2)S(C)(=O)=O)cc1OC	Efa HMGR inh 10
c1ccc(-c2nnc(CN3CCN(C(c4ccccc4)c4ccccc4)CC3)o2)cc1	NCF1 inh 159.4
CCOC(=O)N1CCN(C(=O)CSCC(=O)Nc2nc(-c3ccc(-c4ccccc4)cc3)cs2)CC1	NCF1 inh 62
Cn1nc(C(=O)NCc2ccccc2)c2ccccc2c1=O	none
Cc1cc(C(=O)N/N=C/c2cc(N=Nc3ccccc3)ccc2O)n[nH]1	NCF1 inh 35
COc1cc(/C=C2/SC(=O)N(Cc3ccccc3Cl)C2=O)ccc1OCc1ccncc1	NCF1 inh 31
CCN(CC)c1ccc(N2C(=O)/C(=C\c3cccs3)SC2=S)cc1	14-3-3 Bad PPI 92[fluorescence artefact?]
Cc1cccc(-n2nc(C(=O)c3ccco3)cc(-c3nc4ccccc4[nH]3)c2=N)c1	dFosB activator 34
CCOC(=O)C1=C(COc2ccc(F)cc2Cl)NC(=O)NC1c1cc(C)ccc1C (stereo not drawn)	Efa HMGR inh 24
Cc1ccc(CNc2oc(C)nc2C#N)cc1	14-3-3 Bad PPI 88.6
CC1CN(Cc2cnc(Cl)s2)CC(C)O1 (stereo not drawn)	Efa HMGR inh 22.9
Cc1ccc(OCC(=O)NNC(=O)c2cccnc2)cc1	none
O=c1oc2ccccc2n1CCCCCn1c(=O)oc2ccccc21	none
O=C(Nc1ccccc1)c1n[nH]c(Cn2cncn2)n1	none
Cc1ccn2c(Nc3ccccc3)c(-c3ccccn3)nc2c1	dFosB activator 33
Cc1ccc(S(=O)(=O)Nc2ccc3cn[nH]c3c2)cc1	none (no result: 14-3-3 Bad PPI, Efa HMGR inh, NCF1 inh)
O=C(CCCN1C(=O)/C(=C\c2cccs2)SC1=S)Nc1cc([N+](=O)[O-])ccc1O	dFosB activator 26 (no result: 14-3-3 Bad PPI, Efa HMGR inh, NCF1 inh)
O=S(=O)(c1ccc(Cl)cc1)c1nc(-c2ccco2)oc1N1CCOCC1	14-3-3 Bad PPI 76 (no result: Efa HMGR inh)
COc1ccc(NC(=O)CSc2nnnn2-c2ccc(OC)cc2)cc1	none
N=C(N)SCc1nc2ccccc2c(=O)n1-c1ccccc1Cl	none
Cc1cc(C(=O)OCC(=O)NCc2ccc(Cl)cc2Cl)c(C)o1	none (no result: 14-3-3 Bad PPI, Efa HMGR inh, NCF1 inh)
COc1ccc(O[C@H]2C=C[C@@H](c3ccccc3)O[C@@H]2COC(=O)CC/C(C)=N/O[C@@H](C)c2cn([C@H](CO)Cc3ccccc3)nn2)cc1	none (no result: dFosB activator)
COc1ccc(N(C(=O)c2snc(C(N)=O)c2N)C(C(=O)NCc2ccccc2)c2ccc(F)cc2)c(OC)c1 (stereo not drawn)	dFosB activator 25 (no result: 14-3-3 Bad PPI, Efa HMGR inh, NCF1 inh)
COc1ccc(CN2CCN(C(=O)c3cccs3)CC2)cc1Br	14-3-3 Bad PPI 78
COc1ccc(Nc2cc(C(=O)NCCCN3CCOCC3)c3ccccc3n2)cc1OC	none
O=C1/C(=C/c2cccs2)SC(=S)N1c1ccccc1	none
COc1cc(S(=O)(=O)Nc2ccc(C)cc2)ccc1NC(=O)c1ccncc1	none
